SARS PLpro yeast: qHTS of Yeast-based Assay for SARS-CoV PLP. S. cerevisiae expressing SARS-CoV PLpro, growth rescue. Potency, µM (highest dose often 32.9 µM), for inactives: at the highest dose activity, positive = growth rescue, hits mostly activators. hit rate 0.19% among 330,000; calls by dose curve; further: potency means the concentration at half of the fitted maximal effect; 0% is about no effect; nearly all actives have a fitted effect of over 55% in size
Lassa entry inh: qHTS for Inhibitors of binding or entry into cells for Lassa Virus | AID 540256, 2011 | hit rate 1.2% among 300,000 | Lassa virus pseudotype entry inhibition, cell reporter | Potency, µM (titrated, usually from 37.9 µM), for inactives: at the top dose activity change, negative = inhibition, actives largely listed as inhibitors; calls by dose curve; tested in HEK293 cells; further: potency means the concentration at half of the fitted maximal effect; on the % scale 0 is the no-effect control and ±100 the full control effect; nearly all actives have a fitted effect of over 50% in size
MARV entry inh: qHTS for inhibitors of binding or entry into cells for Marburg Virus; hit rate 1.8% among 300,000; Marburg virus pseudotyped entry inhibition, cell reporter; Potency, µM (top dose mostly 37.8 µM), inactives show at the highest dose activity change, negative = inhibition, most hits filed as inhibitors; AID 540276, 2011; calls by dose curve; tested in HEK293 cells; further: potency means the concentration at half of the fitted maximal effect; on the % scale 0 is the no-effect control and ±100 the full control effect
HCV inhibitor: qHTS Assay for Inhibitors of Hepatitis C Virus (HCV). Huh7.5.1 HCVcc-Cre infection, luciferase reporter, 44 h. Potency, µM (doses to about 41.8 µM), inactives show top-dose activity change, negative = inhibition, actives largely listed as inhibitors. hit rate 3.4% among 340,000; active means well fitted inhibition curve with a large enough effect; inconclusive means small, poorly fitted or top-dose-only effect, or another doubt; inactive means no such curve, though single readings can be large or run the other way; further: potency means the concentration at half of the fitted maximal effect; on the % scale 0 is the no-effect control and ±100 the full control effect
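Whole-lifecycle infectious HCVcc-Cre system; cells 1,000/well, compound then virus (~0.5 moi) added 4 h after plating, 44 h culture. Luciferase read 15 sec following 15 min substrate incubation, room temp.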
HCMV inh: qHTS Assay for inhibitors of the human cytomegalovirus (HCMV); HFF cells, HCMV-luciferase reporter, 72 h; hits give low values; AID 1259415, 2018; activity change, negative = inhibition, % at 57.5 µM; hit rate 4.5% among 410,000; in the data active means activity change below about -60%; inconclusive means no clear call, values can overlap the other calls; inactive means above about -39%; further: on the % scale 0 is the no-effect control and ±100 the full control effect
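Two-dose cell screen: HFF monolayers treated with compounds and infected with luciferase-expressing HCMV at 1 PFU/cell, 72 h at 37C, then lysed for luciferase measurement.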
FMDV inh: High Throughput Screening for Foot and Mouth Disease Virus Antivirals | FMDV antiviral cell-based qHTS | AID 1159524, 2015 | Potency, µM (highest dose often 57.9 µM), for the others: top-dose activity change, negative = inhibition, hits mostly inhibitors | hit rate 1.2% among 410,000; calls by dose curve; tested in HEK293T cells; further: read-out not given here; potency means the concentration at half of the fitted maximal effect; on the % scale 0 is the no-effect control and ±100 the full control effect; nearly all actives have a fitted effect of over 45% in size
The depositor's hits bear a star; [ ] = dose if it differs, or a comment. Shown are actives, neighbours in structure and some others; about 8% of the full set was active somewhere.

Results for COc1ccc(NC(=O)Cn2c(C)cc(=O)c3ccccc32)cc1 ?
SARS PLpro yeast: 38%; Lassa entry inh: inconclusive; MARV entry inh: inconclusive; HCV inhibitor: 7.1µM*; HCMV inh: -80*; FMDV inh: inconclusive

How did O=C(NCC1CCCCC1)c1ccc2nc([C@@H]3O[C@H](CO)[C@@H](O)[C@H]3O)[nH]c2c1 do in these assays?
HCMV inh: -6; FMDV inh: -10%

How did CCOc1cc(Cl)c(S(=O)(=O)n2cc(C)nc2CC)cc1Cl do in these assays?
Lassa entry inh: inconclusive; MARV entry inh: -19%[46.1 µM]; HCMV inh: inconclusive; FMDV inh: inconclusive

Results for Cc1ccc(C2=NCC(C)n3c2c2ccccc2[n+]3[O-])cc1 (stereo not given) ?
HCMV inh: 19

How did O=c1c2cc(Br)ccc2[nH]c(=S)n1Cc1cccnc1 do in these assays?
SARS PLpro yeast: -1%; Lassa entry inh: 15%; MARV entry inh: 4%; HCV inhibitor: 1%; HCMV inh: -19; FMDV inh: -4%

How did Oc1c(Br)cc(Br)cc1CNc1nccs1 do in these assays?
SARS PLpro yeast: -2%; HCV inhibitor: 10%; HCMV inh: 7; FMDV inh: -16%

Results for Cn1nnnc1Sc1ncnc2scc(Br)c12 ?
SARS PLpro yeast: -2%; HCMV inh: -97*; FMDV inh: 22µM*

How did CN(C)c1ccc(NS(=O)(=O)c2ccc(-c3csnn3)cc2)cc1 do in these assays?
SARS PLpro yeast: 0%; Lassa entry inh: inconclusive; MARV entry inh: inconclusive; HCV inhibitor: inconclusive; HCMV inh: -65*; FMDV inh: 6%

What do the screens show for `COc1ccc(C(=O)Nc2ccc(OCC(F)(F)C(F)F)c(C(F)(F)F)c2)cc1OC`?
SARS PLpro yeast: -19%; Lassa entry inh: 18µM*; MARV entry inh: inconclusive; HCV inhibitor: 11µM*; HCMV inh: -99*; FMDV inh: inconclusive

How did Cc1cccc(N=C2NC(=O)/C(=C/C=C/c3ccco3)S2)c1 do in these assays?
SARS PLpro yeast: -14%; Lassa entry inh: 18µM*; MARV entry inh: inconclusive; HCV inhibitor: inconclusive; HCMV inh: 14; FMDV inh: 9%

What do the screens show for `COc1ccc(CCNC(=O)c2ccccc2NC(=O)C2=C(C)OCCS2)c(OC)c1`?
SARS PLpro yeast: 0%; HCV inhibitor: 10µM*; HCMV inh: -7; FMDV inh: -4%

What do the screens show for `COCCCNC(=S)N1CCN(Cc2ccc3c(c2)OCO3)CC1`?
SARS PLpro yeast: 1%; HCV inhibitor: 10%; HCMV inh: -103*; FMDV inh: -18%

What do the screens show for `N=c1ccn2c(n1)O[C@H]1[C@H](O)[C@@H](CO)O[C@H]12`?
SARS PLpro yeast: 1%; Lassa entry inh: inconclusive; MARV entry inh: inconclusive; HCV inhibitor: -10%; HCMV inh: -96*; FMDV inh: -15%

Results for CCCN1C(=O)/C(=C/c2ccc(C)s2)SC1=Nc1ccc(OC)cc1 ?
SARS PLpro yeast: 10%; Lassa entry inh: inconclusive; MARV entry inh: 18%; HCV inhibitor: -12%; HCMV inh: -15; FMDV inh: -28%

What do the screens show for `COc1ccc2[nH]cc(CCN=C(NC(=O)c3ccccc3C)Nc3nc(C)cc(C)n3)c2c1`?
Lassa entry inh: inconclusive; MARV entry inh: inconclusive; HCMV inh: inconclusive; FMDV inh: -26%

What do the screens show for `COc1cc(O)cc2c1C(=O)OC(C)CCCC(=O)CCC/C=C\2` (stereo not given)?
SARS PLpro yeast: 22%; Lassa entry inh: -2%; MARV entry inh: 19%[46.1 µM]; HCV inhibitor: 0%; HCMV inh: -20; FMDV inh: -26%
